# Assay results reported in PubChem BioAssay (Tox21).
# Values without a mark were called inactive. Inconclusive results are not listed. Entries that show only a call come without a potency. Calls of active or inactive are those of the source. The call rests on the fitted dose curve; in most records, active means well fitted curve in the direction sought with a large enough effect in the repeat runs; inconclusive means weak or mixed curves; inactive means no such curve, though single readings can be large; an effect the other way counts as inactive or inconclusive.
# Test: Caspase-3/7 induction in HepG2 cells by small molecules, qHTS assay (AID 1346978); further: nearly all actives have a fitted effect of over 15% in size
# Conditions: HepG2 caspase-3/7 activation, Caspase-Glo luminescence, 17 h; series mostly up to 92.4 µM
# Method in brief: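 Wild-type HepG2 cells, 2,000/well, settled 5 hr at 37 C and 5% CO2, then compound-treated for 17 hr; caspase-3/7 activity read by luminescent Caspase-Glo 3/7 after 30 min at room temperature.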
row,Structure (SMILES),outcome
1,Oc1ccc2c(c1)OCO2,inactive
2,NC(N)=NN=C(/C=C/c1ccc([N+](=O)[O-])o1)/C=C/c1ccc([N+](=O)[O-])o1,inactive
3,CCCCCCCCCCCCC(=O)O,inactive
4,CCCCC(CC)(CO)CO,inactive
5,SC1CCCC1,inactive
6,Cc1cc(O)ccc1N,inactive
7,Cc1ccc(C(=O)C(C)CN2CCCCC2)cc1 (stereo not drawn),inactive

# Test: Caspase-3/7 induction in CHO-K1 cells by small molecules, qHTS cell viability counter screen (AID 1346979); further: nearly all actives have a fitted effect of over 35% in size; further: potency means the concentration at half of the fitted maximal effect
# Conditions: CellTiter-Fluor fluorescence, 17 h; series mostly up to 92.4 µM
# Method in brief: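 CellTiter-Fluor viability check, qHTS format: wild-type CHO-K1, 16hr compound treatment, 1hr reagent incubation, fluorescence read.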
Structure (SMILES),Potency,"activity change, negative = cytotoxicity"
OCC1CC2CC1C1CCC(CO)C21 (stereo not drawn),inactive,
CC(=O)/C(C)=C/C1C(C)=CCCC1(C)C (stereo not drawn),inactive,
O=[N+]([O-])c1cc[n+]([O-])cc1,38.6 µM (active),
CC(=O)N(CC(=O)N(C)C)c1ccccc1,inactive,
COC(=O)C(C)=O,inactive,
Nc1ccc(C(=O)N2CC3CC(CN(Cc4ccccc4)C3)C2)cc1,inactive,
CC(=O)O[C@@H]1C(=O)O[C@@H]2[C@H]1OC(=O)[C@@H]2OC(C)=O,inactive,
CC(C)NCC(O)COc1ccc(CC(N)=O)cc1 (stereo not drawn),inactive,
Cc1c(Cn2ccnc2)c2ccccc2n1CCC(=O)O,inactive,
CCN(CC)CCOc1ccc2c(c1)C(=O)c1cc(OCCN(CC)CC)ccc1-2,26.6 µM (active),
CCCCOc1ccc(CC(=O)NO)cc1,23.7 µM (active),
C=CC(=O)OCC(C)OCC(C)OCC(C)OC(=O)C=C (stereo not drawn),24.3 µM (active),
CC(C)(C)c1cc(O)c(C(C)(C)C)cc1O,61.1 µM (active),
CC[C@@H]1C[C@H](N(Cc2cc(C(F)(F)F)cc(C(F)(F)F)c2)C(C)=O)c2cc(C(F)(F)F)ccc2N1C(=O)OC(C)C,inactive,
O=C(CCN1CCN2CCCC2C1)N1c2ccccc2Sc2ccc(Cl)cc21 (stereo not drawn),,-16.9% [at 19 µM]
CC(C)c1ccc2c(C(C)C)cc(C(C)C)c(S(=O)(=O)O)c2c1,inactive,
CCOc1nc2cccc(C(=O)O)c2n1Cc1ccc(-c2ccccc2-c2nn[nH]n2)cc1,inactive,
CCc1nn(C2CCCCC2)c2cc(C3(C#N)CCC(C(=O)O)CC3)ccc12 (stereo not drawn),27.3 µM (active),
CCCCc1cc2ccccc2c(OCCN(C)C)n1,inactive,
CCCCC(CC)COCCCN (stereo not drawn),inactive,
Oc1ccc2c(c1)OCO2,inactive,
NC(N)=NN=C(/C=C/c1ccc([N+](=O)[O-])o1)/C=C/c1ccc([N+](=O)[O-])o1,5.31 µM (active),
CCCCC(CC)(CO)CO,inactive,
SC1CCCC1,inactive,
Cc1cc(O)ccc1N,61.4 µM (active),
Cc1ccc(C(=O)C(C)CN2CCCCC2)cc1 (stereo not drawn),inactive,

# Test: Caspase-3/7 induction in CHO-K1 cells by small molecules, qHTS assay (AID 1346980); further: nearly all actives have a fitted effect of over 15% in size
# Conditions: CHO-K1 caspase-3/7 induction, Caspase-Glo luminescence, 17 h; series mostly up to 92.4 µM
# Method in brief: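 Wild-type CHO-K1 cells exposed to compounds for 17hr at 37 C, 5% CO2. Caspase-3/7 activity then measured by Caspase-Glo 3/7 luminescence after 30min at room temperature.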
row,Structure (SMILES),Potency
1,OCC1CC2CC1C1CCC(CO)C21 (stereo not drawn),inactive
2,CC(=O)/C(C)=C/C1C(C)=CCCC1(C)C (stereo not drawn),inactive
3,O=[N+]([O-])c1cc[n+]([O-])cc1,inactive
4,CC(=O)N(CC(=O)N(C)C)c1ccccc1,inactive
5,COC(=O)C(C)=O,inactive
6,Nc1ccc(C(=O)N2CC3CC(CN(Cc4ccccc4)C3)C2)cc1,inactive
7,CC(=O)O[C@@H]1C(=O)O[C@@H]2[C@H]1OC(=O)[C@@H]2OC(C)=O,inactive
8,CC(C)NCC(O)COc1ccc(CC(N)=O)cc1 (stereo not drawn),inactive
9,Cc1c(Cn2ccnc2)c2ccccc2n1CCC(=O)O,inactive
10,CCN(CC)CCOc1ccc2c(c1)C(=O)c1cc(OCCN(CC)CC)ccc1-2,inactive
11,CCCCOc1ccc(CC(=O)NO)cc1,inactive
12,O=c1[nH]cnc2ccccc12,inactive
13,c1ccc(OCc2ccc(CCCN3CCOCC3)cc2)cc1,inactive
14,CCOC(=O)C1=C(C)NC(C)=C(C(=O)OC)C1c1cccc([N+](=O)[O-])c1 (stereo not drawn),inactive
15,CC(C)(C)c1cc(O)c(C(C)(C)C)cc1O,inactive
16,Oc1ccc(C(O)CNCCCCCCNCC(O)c2ccc(O)c(O)c2)cc1O (stereo not drawn),inactive
17,CN(C(=O)CCCOc1ccc2[nH]c(=O)ccc2c1)C1CCCCC1,inactive
18,CCCCCOC(=O)c1ccc(O)cc1,inactive
19,CC(C)c1ccc2c(C(C)C)cc(C(C)C)c(S(=O)(=O)O)c2c1,inactive
20,CC1(C)CCC(C)(C)c2cc(NC(=O)c3ccc(C(=O)O)cc3)ccc21,inactive
21,CCOc1nc2cccc(C(=O)O)c2n1Cc1ccc(-c2ccccc2-c2nn[nH]n2)cc1,inactive
22,CCc1nn(C2CCCCC2)c2cc(C3(C#N)CCC(C(=O)O)CC3)ccc12 (stereo not drawn),inactive
23,CCOc1ccc2[nH]cc(C(=O)NCc3ccccc3)c(=O)c2n1,inactive
24,CCCCc1cc2ccccc2c(OCCN(C)C)n1,inactive
25,CCCCC(CC)COCCCN (stereo not drawn),inactive
26,Oc1ccc2c(c1)OCO2,inactive
27,CCCCCCCCCCCCC(=O)O,inactive
28,CCCCC(CC)(CO)CO,inactive
29,Cc1ccc(C(=O)C(C)CN2CCCCC2)cc1 (stereo not drawn),inactive

# Test: Caspase-3/7 induction in HepG2 cells by small molecules, qHTS cell viability counter screen (AID 1346981); further: nearly all actives have a fitted effect of over 30% in size; further: potency means the concentration at half of the fitted maximal effect
# Conditions: CellTiter-Fluor fluorescence, 17 h; series mostly up to 92.4 µM
# Method in brief: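 Wild-type HepG2 cells (2,000/well) were allowed to settle for 5 hr at 37 C, 5% CO2, then dosed with compounds in DMSO by pin transfer. After 16 hr at 37 C, CellTiter-Fluor was added and fluorescence read 1 hr later.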
row,Structure (SMILES),Potency
1,OCC1CC2CC1C1CCC(CO)C21 (stereo not drawn),inactive
2,CC(=O)/C(C)=C/C1C(C)=CCCC1(C)C (stereo not drawn),inactive
3,CC(=O)N(CC(=O)N(C)C)c1ccccc1,inactive
4,COC(=O)C(C)=O,inactive
5,Nc1ccc(C(=O)N2CC3CC(CN(Cc4ccccc4)C3)C2)cc1,inactive
6,CC(=O)O[C@@H]1C(=O)O[C@@H]2[C@H]1OC(=O)[C@@H]2OC(C)=O,inactive
7,CC(C)NCC(O)COc1ccc(CC(N)=O)cc1 (stereo not drawn),inactive
8,CC(C)(C)C(=O)OCOP(=O)(COCCn1cnc2c(N)ncnc21)OCOC(=O)C(C)(C)C,inactive
9,Cc1c(Cn2ccnc2)c2ccccc2n1CCC(=O)O,inactive
10,C=CC(=O)OCC(C)OCC(C)OCC(C)OC(=O)C=C (stereo not drawn),inactive
11,O=c1[nH]cnc2ccccc12,inactive
12,c1ccc(OCc2ccc(CCCN3CCOCC3)cc2)cc1,inactive
13,CCOC(=O)C1=C(C)NC(C)=C(C(=O)OC)C1c1cccc([N+](=O)[O-])c1 (stereo not drawn),inactive
14,Oc1ccc(C(O)CNCCCCCCNCC(O)c2ccc(O)c(O)c2)cc1O (stereo not drawn),inactive
15,CC[C@@H]1C[C@H](N(Cc2cc(C(F)(F)F)cc(C(F)(F)F)c2)C(C)=O)c2cc(C(F)(F)F)ccc2N1C(=O)OC(C)C,inactive
16,CN(C(=O)CCCOc1ccc2[nH]c(=O)ccc2c1)C1CCCCC1,inactive

row,Structure (SMILES),Potency
1,CC(CN)CCCN (stereo not drawn),inactive
2,CCCCCOC(=O)c1ccc(O)cc1,inactive
3,CC(C)c1ccc2c(C(C)C)cc(C(C)C)c(S(=O)(=O)O)c2c1,inactive
4,O=C(/C=C/c1ccc(O)c(O)c1)O[C@@H]1C[C@](O)(C(=O)O)C[C@@H](O)[C@H]1O,inactive
5,CCOc1nc2cccc(C(=O)O)c2n1Cc1ccc(-c2ccccc2-c2nn[nH]n2)cc1,inactive
6,CCc1nn(C2CCCCC2)c2cc(C3(C#N)CCC(C(=O)O)CC3)ccc12 (stereo not drawn),15.4 µM (active)
7,CCOc1ccc2[nH]cc(C(=O)NCc3ccccc3)c(=O)c2n1,inactive
8,CCCCc1cc2ccccc2c(OCCN(C)C)n1,inactive
9,CCCCC(CC)COCCCN (stereo not drawn),inactive
10,Oc1ccc2c(c1)OCO2,inactive
11,NC(N)=NN=C(/C=C/c1ccc([N+](=O)[O-])o1)/C=C/c1ccc([N+](=O)[O-])o1,8.41 µM (active)
12,CCCCCCCCCCCCC(=O)O,inactive
13,CCCCC(CC)(CO)CO,inactive
14,SC1CCCC1,inactive
15,Cc1ccc(C(=O)C(C)CN2CCCCC2)cc1 (stereo not drawn),inactive
